{"source": "paper PMC4336329", "about": "(PLoS ONE, 2015)", "note": "Among all 310,000 compounds or so, about 2,200 (0.71%) showed an effect of 50% or more. Effects have a minus sign here. The sample holds strong results, similar compounds and a random draw of the others, so the mix is not that of the screen.", "data": [{"target": "human ether-à-go-go-related gene (hERG) potassium channel (human, UniProt Q12809)", "sequence (Q12809 whole entry, looked up)": "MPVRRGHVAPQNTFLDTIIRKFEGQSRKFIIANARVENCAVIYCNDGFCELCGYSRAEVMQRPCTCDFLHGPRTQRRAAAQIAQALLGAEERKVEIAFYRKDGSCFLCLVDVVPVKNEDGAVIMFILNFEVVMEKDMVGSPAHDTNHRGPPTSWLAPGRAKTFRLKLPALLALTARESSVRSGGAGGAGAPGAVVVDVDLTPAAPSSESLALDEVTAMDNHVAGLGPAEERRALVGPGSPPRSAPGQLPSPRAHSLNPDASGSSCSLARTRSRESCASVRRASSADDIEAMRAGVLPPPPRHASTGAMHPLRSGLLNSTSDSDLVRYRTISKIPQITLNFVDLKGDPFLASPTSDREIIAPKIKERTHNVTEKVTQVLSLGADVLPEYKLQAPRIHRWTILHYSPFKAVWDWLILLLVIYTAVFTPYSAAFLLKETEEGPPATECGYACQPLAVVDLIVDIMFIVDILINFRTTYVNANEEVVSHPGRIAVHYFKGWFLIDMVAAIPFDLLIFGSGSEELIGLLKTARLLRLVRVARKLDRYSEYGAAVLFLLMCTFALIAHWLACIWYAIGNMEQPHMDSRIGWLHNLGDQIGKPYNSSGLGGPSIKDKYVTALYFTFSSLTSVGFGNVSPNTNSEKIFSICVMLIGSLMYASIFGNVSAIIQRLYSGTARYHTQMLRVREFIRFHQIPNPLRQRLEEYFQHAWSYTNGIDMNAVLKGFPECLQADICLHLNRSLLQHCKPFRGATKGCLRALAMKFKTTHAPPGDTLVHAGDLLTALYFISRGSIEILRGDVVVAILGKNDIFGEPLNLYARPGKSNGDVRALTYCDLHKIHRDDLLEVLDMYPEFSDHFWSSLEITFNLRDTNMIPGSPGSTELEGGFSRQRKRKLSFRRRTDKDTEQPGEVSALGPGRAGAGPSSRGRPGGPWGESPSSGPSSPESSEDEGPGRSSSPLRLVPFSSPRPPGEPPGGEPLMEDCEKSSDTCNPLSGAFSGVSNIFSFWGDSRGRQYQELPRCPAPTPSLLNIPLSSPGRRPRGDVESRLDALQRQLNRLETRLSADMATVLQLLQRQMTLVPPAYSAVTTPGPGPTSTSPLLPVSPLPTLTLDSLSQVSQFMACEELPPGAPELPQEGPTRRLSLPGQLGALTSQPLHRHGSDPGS", "assay": "primary screen, population patch clamp on CHO cells stably expressing hERG; higher = less effect of the substance", "units": {"hERG current change (%, negative = inhibition) at 1uM": "%"}, "values": [{"molecule": "COc1ccc(-n2ncc3c2CC(C)(C)CC3NC(=O)CCn2cncn2)cc1", "note": "(stereo not drawn)", "hERG current change (%, negative = inhibition) at 1uM": -5.06}, {"molecule": "CCOC(=O)c1ccc(NC(=S)N(Cc2cccnc2)Cc2ccco2)cc1", "hERG current change (%, negative = inhibition) at 1uM": 7.3}, {"molecule": "Cn1nnnc1Sc1ncnc2scc(-c3cccc(S(C)(=O)=O)c3)c12", "hERG current change (%, negative = inhibition) at 1uM": 12.6}, {"molecule": "CCC(=O)N1CCN(c2ccccc2NC(=O)c2ccc([N+](=O)[O-])o2)CC1", "hERG current change (%, negative = inhibition) at 1uM": -60.5}, {"molecule": "CN(C)Cc1c(O)ccc2occ(C(=O)c3ccccc3)c12", "hERG current change (%, negative = inhibition) at 1uM": -16.4}, {"molecule": "COC(C(=O)Nc1ccc(S(=O)(=O)Nc2c(C)cccc2C)cc1)c1ccccc1", "note": "(stereo not drawn)", "hERG current change (%, negative = inhibition) at 1uM": -69.6}, {"molecule": "O=C1CS/C(=N/N=C2C3CC4CC(C3)CC2C4)N1", "hERG current change (%, negative = inhibition) at 1uM": -4.65}, {"molecule": "COc1cccc(CN2CCC(N(CCc3ccccc3)Cc3ccccc3)CC2)c1OC.O=C(O)C(=O)O", "hERG current change (%, negative = inhibition) at 1uM": 0.877}, {"molecule": "CC(C)[C@H](NC(=O)N1CC(=O)Nc2ccccc21)C(=O)Nc1nccs1", "hERG current change (%, negative = inhibition) at 1uM": 24.4}, {"molecule": "Cc1csc(N2CCCC2c2nc3cc(C(F)(F)F)ccc3n2CCOCCO)n1", "note": "(stereo not drawn)", "hERG current change (%, negative = inhibition) at 1uM": -62.8}, {"molecule": "Cc1ccc(C(=O)Cn2c(=N)n(CCN3CCOCC3)c3ccccc32)cc1.[Br-]", "hERG current change (%, negative = inhibition) at 1uM": -20.3}, {"molecule": "Cc1ccc(OCCC(=O)OCC(=O)NC(=O)NC2CCCCC2)cc1", "hERG current change (%, negative = inhibition) at 1uM": 14.2}, {"molecule": "CCN(CC1CCCN(CCc2cccc(OC)c2)C1)C(=O)c1ccc(COC)o1", "note": "(stereo not drawn)", "hERG current change (%, negative = inhibition) at 1uM": -51.1}, {"molecule": "O=C(c1ccc2c(c1)N(Cc1ccccc1)C(=O)CS2)N1CCOCC1", "hERG current change (%, negative = inhibition) at 1uM": 1.45}, {"molecule": "Cc1cc(C(C)(C)C)ccc1OCCN(C)C", "hERG current change (%, negative = inhibition) at 1uM": -15.1}, {"molecule": "COc1ccc(C(=O)NC2CCCCC2)cc1OC1CCN(C(C)C)CC1", "hERG current change (%, negative = inhibition) at 1uM": -30.9}, {"molecule": "CCN(CC)CCCNC(=O)c1cn(C)c2ccc(S(=O)(=O)N(C)C3CCCCC3)cc2c1=O", "hERG current change (%, negative = inhibition) at 1uM": 12.2}, {"molecule": "O=C(CC1SC(=Nc2ccc(OC(F)F)cc2)N(CCN2CCOCC2)C1=O)Nc1ccc(F)cc1F", "note": "(stereo not drawn)", "hERG current change (%, negative = inhibition) at 1uM": -80.4}, {"molecule": "Cc1ccc(OC(F)F)c(NC(=O)Nc2ccc3c(c2)OCO3)c1", "hERG current change (%, negative = inhibition) at 1uM": 19.9}, {"molecule": "O=C(Nc1ccccc1)/C(=C\\c1cccs1)NC(=O)c1ccccc1", "hERG current change (%, negative = inhibition) at 1uM": 14.9}, {"molecule": "CCOC(=O)c1nc2cc3n(c(C)c-2c1C)C(C)C(CC)=C3C.Cl", "note": "(stereo not drawn)", "hERG current change (%, negative = inhibition) at 1uM": -39.5}, {"molecule": "CC(=O)c1ccc(N2CCN(C(=O)C3CCCN3S(=O)(=O)c3cccc4nsnc34)CC2)cc1", "note": "(stereo not drawn)", "hERG current change (%, negative = inhibition) at 1uM": 14.6}, {"molecule": "c1ccc(Cn2c(CNc3nc4ccccc4n3CCN3CCCCC3)nc3ccccc32)cc1", "hERG current change (%, negative = inhibition) at 1uM": -5.91}, {"molecule": "CCN1CCN(c2ccc([N+](=O)[O-])cc2C(=O)c2ccc(Cl)cc2)CC1", "hERG current change (%, negative = inhibition) at 1uM": -58.3}, {"molecule": "CCOc1ccc(C(=O)CCC(=O)Nc2ccccc2C)cc1", "hERG current change (%, negative = inhibition) at 1uM": 12.5}, {"molecule": "COc1ccc(C(CCN)c2ccc3c(c2)OCO3)cc1", "note": "(stereo not drawn)", "hERG current change (%, negative = inhibition) at 1uM": 13.6}, {"molecule": "CC(=O)c1ccc(N2CCN(CC(O)COCc3ccco3)CC2)cc1", "note": "(stereo not drawn)", "hERG current change (%, negative = inhibition) at 1uM": -29.3}, {"molecule": "O=C1c2ccsc2SCCN1Cc1cccc(Cl)c1", "hERG current change (%, negative = inhibition) at 1uM": 8.86}, {"molecule": "COc1cc2ncc(C(=O)c3ccccc3)c(N3CCN(Cc4ccccc4)CC3)c2cc1OC", "hERG current change (%, negative = inhibition) at 1uM": 8.52}, {"molecule": "CCOC(=O)C(C)Oc1ccc(C2NC(=O)NC(C)=C2C(C)=O)cc1Br", "note": "(stereo not drawn)", "hERG current change (%, negative = inhibition) at 1uM": 4.32}, {"molecule": "CC(C)CCC(CCN1CCOCC1)c1ccc2c(c1)OCO2.Cl", "note": "(stereo not drawn)", "hERG current change (%, negative = inhibition) at 1uM": -76.8}, {"molecule": "CCCCC(c1nnnn1C1CCCC1)N1CCN(C(=O)c2ccco2)CC1.Cl", "note": "(stereo not drawn)", "hERG current change (%, negative = inhibition) at 1uM": -13.5}, {"molecule": "OC(COC(c1ccccc1)c1ccccc1)CN1CCCCC1", "note": "(stereo not drawn)", "hERG current change (%, negative = inhibition) at 1uM": -18.5}, {"molecule": "COc1cccc2c3c(c(C)nc12)CCN3c1ccccc1", "hERG current change (%, negative = inhibition) at 1uM": -8.76}, {"molecule": "COc1ccc(S(=O)(=O)N2CCCN(CC(=O)Nc3ccc4c(c3)OCO4)CC2)cc1", "hERG current change (%, negative = inhibition) at 1uM": -15.1}, {"molecule": "C/C(=N\\NC(=O)C(O)(c1ccccc1)c1ccccc1)c1ccc(NC(=O)CCCC(=O)O)cc1", "hERG current change (%, negative = inhibition) at 1uM": 11.3}, {"molecule": "CCc1ccc2oc(-c3ccc(OC)cc3)cc(=[NH+]c3c(C)n(C)n(-c4ccccc4)c3=O)c2c1.F[B-](F)(F)F", "hERG current change (%, negative = inhibition) at 1uM": -33.7}, {"molecule": "Cc1ccc(-n2nnnc2SCc2ccc(C(=O)O)cc2)cc1C", "hERG current change (%, negative = inhibition) at 1uM": -80.9}, {"molecule": "O=[N+]([O-])c1cccc(N(CC(O)CN2CCCC2)S(=O)(=O)c2ccccc2)c1", "note": "(stereo not drawn)", "hERG current change (%, negative = inhibition) at 1uM": -25.9}, {"molecule": "O=C(CNC(=O)/C(=C/c1ccccc1)NC(=O)c1ccc(Br)cc1)OCc1ccccc1", "hERG current change (%, negative = inhibition) at 1uM": 2.24}, {"molecule": "Cc1ccc(-n2c(=O)cc(N3CC(C)OC(C)C3)[nH]c2=O)cc1", "note": "(stereo not drawn)", "hERG current change (%, negative = inhibition) at 1uM": 10.6}, {"molecule": "Nc1ccc(Sc2ccccc2Cl)nc1", "hERG current change (%, negative = inhibition) at 1uM": 0.8}, {"molecule": "COc1ccc(C2CC(c3ccccc3)=NN2c2ccc(S(N)(=O)=O)cc2)cc1OC", "note": "(stereo not drawn)", "hERG current change (%, negative = inhibition) at 1uM": 7.52}, {"molecule": "Cc1cc(=O)oc2cc(OC(C)C(=O)NC3CCN(Cc4ccccc4)CC3)ccc12", "note": "(stereo not drawn)", "hERG current change (%, negative = inhibition) at 1uM": -52.6}, {"molecule": "COc1ccc(/C=C(/NC(=O)c2ccc(C)cc2)C(=O)NCc2ccncc2)cc1", "hERG current change (%, negative = inhibition) at 1uM": -21.3}]}]}
